Measurements: publication PMC7862700, “An all-to-all approach to the identification of sequence-specific readers for epigenetic DNA modifications on cytosine”

How the values were obtained:
Test in all cases: DAPPL (digital affinity profiling via proximity ligation, sequencing); 10 mM Tris-HCl pH 7.5, 50 mM NaCl, 1 mM DTT, 4% glycerol, room temperature, 30 min; GST-TFs on glutathione beads, 16-mer random dsDNA library, 0.1% formaldehyde crosslink after washing; high values mean tight binding
Settings in all cases: protein: recombinant; tags: N-terminal GST; dsDNA, one strand shown
ERF = molecular target: T1, ERF (Homo sapiens, UniProt P50548 1-548)
T1 sequence: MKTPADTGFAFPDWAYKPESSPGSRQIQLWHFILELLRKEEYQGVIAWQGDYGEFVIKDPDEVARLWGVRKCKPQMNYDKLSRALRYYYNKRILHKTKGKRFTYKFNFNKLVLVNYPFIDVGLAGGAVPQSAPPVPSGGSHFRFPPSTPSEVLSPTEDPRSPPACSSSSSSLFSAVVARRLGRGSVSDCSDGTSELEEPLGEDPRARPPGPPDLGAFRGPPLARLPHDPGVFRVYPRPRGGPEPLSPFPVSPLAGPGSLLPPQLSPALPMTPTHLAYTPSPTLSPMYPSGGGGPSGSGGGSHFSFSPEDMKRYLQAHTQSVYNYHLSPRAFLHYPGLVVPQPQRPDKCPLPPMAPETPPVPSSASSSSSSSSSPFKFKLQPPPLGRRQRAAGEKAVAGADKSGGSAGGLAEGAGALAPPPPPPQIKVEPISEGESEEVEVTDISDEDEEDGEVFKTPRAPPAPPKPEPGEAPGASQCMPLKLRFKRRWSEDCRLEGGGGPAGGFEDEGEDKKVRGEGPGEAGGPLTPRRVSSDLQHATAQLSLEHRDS
Summary of the method: (§1)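 Binding signal is given per hexamer as its read frequency for a factor divided by its frequency in the tag-only sample. GST-fused human transcription factors were expressed in yeast, captured on glutathione beads, barcoded with DNA and pooled with that sample, then incubated with 200 nmole of a 16-mer random double-stranded DNA library in Tris/NaCl/DTT/glycerol buffer for 30 min at room temperature. The pools were then washed, crosslinked, proximity-ligated, amplified by PCR and sequenced on an Illumina NextSeq500.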

ETV3L = molecular target: T2, ETV3L (Homo sapiens, UniProt Q6ZN32 1-361)
T2 sequence: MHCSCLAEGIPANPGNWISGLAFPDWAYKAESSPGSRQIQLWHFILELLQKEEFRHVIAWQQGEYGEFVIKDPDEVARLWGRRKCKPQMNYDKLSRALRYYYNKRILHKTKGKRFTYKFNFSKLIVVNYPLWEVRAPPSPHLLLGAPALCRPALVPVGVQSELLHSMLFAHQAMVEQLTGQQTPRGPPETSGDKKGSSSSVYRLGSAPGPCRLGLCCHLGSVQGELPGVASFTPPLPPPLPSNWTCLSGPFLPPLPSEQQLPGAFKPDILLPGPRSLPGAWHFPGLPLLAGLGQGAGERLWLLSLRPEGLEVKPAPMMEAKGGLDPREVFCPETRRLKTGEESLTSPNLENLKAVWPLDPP
Summary of the method: as §1

ETS2 = molecular target: T3, ETS2 (Homo sapiens, UniProt P15036 1-469)
T3 sequence: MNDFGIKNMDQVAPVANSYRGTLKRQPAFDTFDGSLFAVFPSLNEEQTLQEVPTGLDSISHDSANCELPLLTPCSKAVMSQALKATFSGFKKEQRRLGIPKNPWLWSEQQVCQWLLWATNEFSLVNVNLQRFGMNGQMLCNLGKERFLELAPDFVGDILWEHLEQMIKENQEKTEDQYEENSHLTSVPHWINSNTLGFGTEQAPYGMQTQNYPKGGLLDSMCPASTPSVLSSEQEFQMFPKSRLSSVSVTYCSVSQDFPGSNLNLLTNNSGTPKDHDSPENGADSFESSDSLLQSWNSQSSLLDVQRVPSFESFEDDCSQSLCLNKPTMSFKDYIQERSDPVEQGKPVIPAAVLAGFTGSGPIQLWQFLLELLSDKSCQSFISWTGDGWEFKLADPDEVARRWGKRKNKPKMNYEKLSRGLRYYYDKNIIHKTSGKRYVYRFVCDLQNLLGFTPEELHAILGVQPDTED
Summary of the method: as §1

SPDEF = molecular target: T4, SPDEF (Homo sapiens, UniProt O95238 1-335)
T4 sequence: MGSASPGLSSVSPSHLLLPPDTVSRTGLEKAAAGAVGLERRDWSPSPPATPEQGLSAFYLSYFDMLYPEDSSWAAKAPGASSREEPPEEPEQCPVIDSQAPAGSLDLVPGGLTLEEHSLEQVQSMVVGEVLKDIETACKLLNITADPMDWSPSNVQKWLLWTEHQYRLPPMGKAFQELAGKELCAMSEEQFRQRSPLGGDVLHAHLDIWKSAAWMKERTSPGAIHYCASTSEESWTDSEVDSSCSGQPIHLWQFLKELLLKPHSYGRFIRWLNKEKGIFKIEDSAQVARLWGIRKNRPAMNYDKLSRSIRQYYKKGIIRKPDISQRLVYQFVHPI
Summary of the method: as §1

ETV7 = molecular target: T5, ETV7 (Homo sapiens, UniProt Q9Y603 1-341)
T5 sequence: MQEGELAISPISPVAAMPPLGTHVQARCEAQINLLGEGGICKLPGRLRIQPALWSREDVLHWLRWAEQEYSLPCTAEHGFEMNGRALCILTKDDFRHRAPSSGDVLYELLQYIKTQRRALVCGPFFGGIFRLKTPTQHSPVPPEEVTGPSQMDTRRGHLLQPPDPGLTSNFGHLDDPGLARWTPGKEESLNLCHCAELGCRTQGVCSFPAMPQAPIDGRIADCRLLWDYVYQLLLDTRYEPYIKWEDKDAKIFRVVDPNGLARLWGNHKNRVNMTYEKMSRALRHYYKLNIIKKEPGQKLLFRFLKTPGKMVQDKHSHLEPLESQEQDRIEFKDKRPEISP
Summary of the method: as §1

ETV3 = molecular target: T6, ETV3 (Homo sapiens, UniProt P41162-2 1-143)
T6 sequence: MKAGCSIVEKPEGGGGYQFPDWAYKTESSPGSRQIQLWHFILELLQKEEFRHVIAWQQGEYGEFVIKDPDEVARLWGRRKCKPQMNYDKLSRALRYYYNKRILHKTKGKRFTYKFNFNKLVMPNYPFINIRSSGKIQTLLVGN
Summary of the method: as §1

ETV6 = ETV6 (Homo sapiens, UniProt P41212 1-452)
Sequence of ETV6 (P41212 whole entry): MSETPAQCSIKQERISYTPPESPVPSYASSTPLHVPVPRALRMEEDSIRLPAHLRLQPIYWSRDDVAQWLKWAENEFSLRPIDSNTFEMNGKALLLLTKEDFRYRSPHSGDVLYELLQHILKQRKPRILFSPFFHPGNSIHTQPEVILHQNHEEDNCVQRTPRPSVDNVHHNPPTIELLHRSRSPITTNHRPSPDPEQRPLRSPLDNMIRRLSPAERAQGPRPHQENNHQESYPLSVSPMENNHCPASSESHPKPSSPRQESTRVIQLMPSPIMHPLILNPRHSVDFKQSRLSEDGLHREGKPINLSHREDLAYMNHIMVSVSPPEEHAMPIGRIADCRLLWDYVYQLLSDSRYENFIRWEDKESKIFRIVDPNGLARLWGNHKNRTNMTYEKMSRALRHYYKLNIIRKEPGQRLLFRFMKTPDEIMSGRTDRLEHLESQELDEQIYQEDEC
Summary of the method: as §1

ELF5 = molecular target: T7, ELF5 (Homo sapiens, UniProt Q9UKW6-2 1-255)
T7 sequence: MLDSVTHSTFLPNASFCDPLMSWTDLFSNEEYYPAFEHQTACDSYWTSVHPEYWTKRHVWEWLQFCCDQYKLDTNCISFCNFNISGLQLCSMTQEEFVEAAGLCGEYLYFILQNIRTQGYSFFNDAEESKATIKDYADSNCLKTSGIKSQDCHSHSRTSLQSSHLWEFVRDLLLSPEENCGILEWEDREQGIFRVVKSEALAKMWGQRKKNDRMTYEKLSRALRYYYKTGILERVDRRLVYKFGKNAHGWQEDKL
Summary of the method: as §1

Sequence | binding signal (ERF) | binding signal (ETV3L) | binding signal (ETS2) | binding signal (SPDEF) | binding signal (ETV7) | binding signal (ETV3) | binding signal (ETV6) | binding signal (ELF5)
TCACAG | 1.02 fold enrichment (6-mer frequency, TF over GST control) | 1.13 fold enrichment (6-mer frequency, TF over GST control) | 1.06 fold enrichment (6-mer frequency, TF over GST control) | 1.05 fold enrichment (6-mer frequency, TF over GST control) | 1.11 fold enrichment (6-mer frequency, TF over GST control) | 1.06 fold enrichment (6-mer frequency, TF over GST control) | 1.11 fold enrichment (6-mer frequency, TF over GST control) | 
TACTGA | 1.17 fold enrichment (6-mer frequency, TF over GST control) | 1.13 fold enrichment (6-mer frequency, TF over GST control) | 1.1 fold enrichment (6-mer frequency, TF over GST control) | 1.14 fold enrichment (6-mer frequency, TF over GST control) | 1.01 fold enrichment (6-mer frequency, TF over GST control) | 1.11 fold enrichment (6-mer frequency, TF over GST control) |  | 
TCGATA | 1.24 fold enrichment (6-mer frequency, TF over GST control) | 1.13 fold enrichment (6-mer frequency, TF over GST control) | 1.06 fold enrichment (6-mer frequency, TF over GST control) | 1.07 fold enrichment (6-mer frequency, TF over GST control) | 1.07 fold enrichment (6-mer frequency, TF over GST control) | 1.11 fold enrichment (6-mer frequency, TF over GST control) | 1.01 fold enrichment (6-mer frequency, TF over GST control) | 
GGCATT | 1.08 fold enrichment (6-mer frequency, TF over GST control) | 1.06 fold enrichment (6-mer frequency, TF over GST control) | 1.09 fold enrichment (6-mer frequency, TF over GST control) | 1 fold enrichment (6-mer frequency, TF over GST control) | 1.05 fold enrichment (6-mer frequency, TF over GST control) | 1.07 fold enrichment (6-mer frequency, TF over GST control) | 1.12 fold enrichment (6-mer frequency, TF over GST control) | 
TGCGTT | 1.2 fold enrichment (6-mer frequency, TF over GST control) | 1.11 fold enrichment (6-mer frequency, TF over GST control) | 1.09 fold enrichment (6-mer frequency, TF over GST control) | 1.08 fold enrichment (6-mer frequency, TF over GST control) | 1.24 fold enrichment (6-mer frequency, TF over GST control) | 1.06 fold enrichment (6-mer frequency, TF over GST control) |  | 
ATTGAA | 1.14 fold enrichment (6-mer frequency, TF over GST control) | 1.1 fold enrichment (6-mer frequency, TF over GST control) | 1.09 fold enrichment (6-mer frequency, TF over GST control) | 1.07 fold enrichment (6-mer frequency, TF over GST control) | 1.14 fold enrichment (6-mer frequency, TF over GST control) | 1.03 fold enrichment (6-mer frequency, TF over GST control) | 1.08 fold enrichment (6-mer frequency, TF over GST control) | 
GATAGC | 1.15 fold enrichment (6-mer frequency, TF over GST control) | 1.06 fold enrichment (6-mer frequency, TF over GST control) | 1.12 fold enrichment (6-mer frequency, TF over GST control) | 1.05 fold enrichment (6-mer frequency, TF over GST control) | 1.06 fold enrichment (6-mer frequency, TF over GST control) | 1.05 fold enrichment (6-mer frequency, TF over GST control) | 1.03 fold enrichment (6-mer frequency, TF over GST control) | 
GCACGC | 1.09 fold enrichment (6-mer frequency, TF over GST control) | 1.07 fold enrichment (6-mer frequency, TF over GST control) | 1 fold enrichment (6-mer frequency, TF over GST control) | 1.04 fold enrichment (6-mer frequency, TF over GST control) | 1.07 fold enrichment (6-mer frequency, TF over GST control) | 1.14 fold enrichment (6-mer frequency, TF over GST control) | 1.07 fold enrichment (6-mer frequency, TF over GST control) | 
GCCAAT | 1.11 fold enrichment (6-mer frequency, TF over GST control) | 1.05 fold enrichment (6-mer frequency, TF over GST control) | 1.06 fold enrichment (6-mer frequency, TF over GST control) | 1.07 fold enrichment (6-mer frequency, TF over GST control) | 1.06 fold enrichment (6-mer frequency, TF over GST control) | 1.1 fold enrichment (6-mer frequency, TF over GST control) |  | 
AGCCCT | 1.11 fold enrichment (6-mer frequency, TF over GST control) | 1.12 fold enrichment (6-mer frequency, TF over GST control) | 1.16 fold enrichment (6-mer frequency, TF over GST control) | 1.07 fold enrichment (6-mer frequency, TF over GST control) |  | 1.15 fold enrichment (6-mer frequency, TF over GST control) | 1.11 fold enrichment (6-mer frequency, TF over GST control) | 1.08 fold enrichment (6-mer frequency, TF over GST control)
TAGGTT | 1.06 fold enrichment (6-mer frequency, TF over GST control) | 1.08 fold enrichment (6-mer frequency, TF over GST control) | 1.06 fold enrichment (6-mer frequency, TF over GST control) | 1.17 fold enrichment (6-mer frequency, TF over GST control) |  | 1.14 fold enrichment (6-mer frequency, TF over GST control) | 1.16 fold enrichment (6-mer frequency, TF over GST control) | 1.06 fold enrichment (6-mer frequency, TF over GST control)
GTTATC | 1.06 fold enrichment (6-mer frequency, TF over GST control) | 1.07 fold enrichment (6-mer frequency, TF over GST control) | 1.14 fold enrichment (6-mer frequency, TF over GST control) | 1.11 fold enrichment (6-mer frequency, TF over GST control) |  | 1.07 fold enrichment (6-mer frequency, TF over GST control) | 1.1 fold enrichment (6-mer frequency, TF over GST control) | 1.14 fold enrichment (6-mer frequency, TF over GST control)
AGGTAT | 1.16 fold enrichment (6-mer frequency, TF over GST control) | 1.02 fold enrichment (6-mer frequency, TF over GST control) | 1 fold enrichment (6-mer frequency, TF over GST control) | 1.12 fold enrichment (6-mer frequency, TF over GST control) | 1.12 fold enrichment (6-mer frequency, TF over GST control) | 1.11 fold enrichment (6-mer frequency, TF over GST control) | 1.01 fold enrichment (6-mer frequency, TF over GST control) | 
CGCCTA | 1.15 fold enrichment (6-mer frequency, TF over GST control) | 1.25 fold enrichment (6-mer frequency, TF over GST control) | 1.19 fold enrichment (6-mer frequency, TF over GST control) | 1.15 fold enrichment (6-mer frequency, TF over GST control) |  | 1.2 fold enrichment (6-mer frequency, TF over GST control) | 1.14 fold enrichment (6-mer frequency, TF over GST control) | 1.18 fold enrichment (6-mer frequency, TF over GST control)
CTCAGA | 1.21 fold enrichment (6-mer frequency, TF over GST control) | 1.06 fold enrichment (6-mer frequency, TF over GST control) | 1.02 fold enrichment (6-mer frequency, TF over GST control) | 1.11 fold enrichment (6-mer frequency, TF over GST control) |  | 1.01 fold enrichment (6-mer frequency, TF over GST control) | 1.13 fold enrichment (6-mer frequency, TF over GST control) | 1.03 fold enrichment (6-mer frequency, TF over GST control)
CGGCTT | 1.27 fold enrichment (6-mer frequency, TF over GST control) | 1.1 fold enrichment (6-mer frequency, TF over GST control) | 1.21 fold enrichment (6-mer frequency, TF over GST control) | 1.33 fold enrichment (6-mer frequency, TF over GST control) |  | 1.15 fold enrichment (6-mer frequency, TF over GST control) | 1.16 fold enrichment (6-mer frequency, TF over GST control) | 1.19 fold enrichment (6-mer frequency, TF over GST control)
